Assay results as given in PubChem BioAssay AID1566 (Sanford-Burnham Center for Chemical Genomics, 2009).
“And” between values parts separate entries of the source, which are not always exact repeats. Equal entries are not always repeated. Hit rate of the full screen: of about 290,000 compounds, about 1,800 (0.62%) were called active. No stated cut-off is given here; in the data, active means inhibition above about 50%; inactive means the rest. Only a selection was taken, and actives are over-represented in it overall. Some structures have more than one record in an assay (separate samples or runs), and their calls can disagree.

Assay: inhibition of NOD2-driven NF-kB reporter – cell-based, luminescence, uHTS, HEK293 (AID 1566)
Conditions: HEK293 NOD2/NF-kB luciferase reporter, at 4 µM, stronger effect = higher value
With `COc1ccccc1C(=O)N1CCN(c2cccc(Cl)c2)CC1` the inhibition was 3.1% (inactive).
In the case of `Cc1c(/C(O)=C2/C(=O)C(=O)N(CCN3CCOCC3)C2c2ccccn2)cnn1-c1ccccc1` (configuration not stated), the inhibition is reported as 56.8% (active).
In the case of `C#Cc1ccc([C@@H]2C=C(C(=O)Nc3ccccc3)O[C@H](OCC)[C@H]2CCCO)cc1`, the inhibition is reported as 11.4% (inactive).
In the case of `N#CC(c1nc2ccccc2nc1N1CCCCC1)S(=O)(=O)c1ccc(Cl)cc1` (configuration not stated), the inhibition is reported as 55.3% (active).
For `O=C(NC(Cc1ccc2c(c1)OCO2)C(=O)NC(Cc1ccccc1)C(=O)O)c1ccccc1` (configuration not stated), the inhibition was 0% (inactive).
For `CCOC(=O)N1CCN(Cc2cc(Cl)c3cccnc3c2O)CC1`, the inhibition was 11.2% (inactive).
In the case of `CCOC(=O)Cc1ccc(NC(=O)c2ccc(C(C)(C)C)cc2)cc1`, the inhibition is reported as 61.9% (active).
For `Cc1onc(-c2ccccc2)c1NC(=O)N(CCC(=O)O)Cc1ccccc1`, the inhibition was 15.3% (inactive).
In the case of `CCOC(=O)C1CCN(S(=O)(=O)c2cc(C(=O)OC)n(C)c2)CC1`, the inhibition is reported as 18.2% (inactive).
With `c1ccc(COCCC2CO2)cc1` (configuration not stated) the inhibition was -8.4% (inactive).
With `COc1ccc(NC(=O)CN(c2ccc([N+](=O)[O-])cc2)S(=O)(=O)c2ccccc2)cc1` the inhibition was -17.8% (inactive).
With `CC1CCCCN1C(=O)c1ccc(C(=O)N2CCCCC2C)cc1` (configuration not stated) the inhibition was 5% (inactive).
With `COc1ccc(S(=O)(=O)N(C)c2ccc(C(=O)N3CCN(c4ccccc4)CC3)cc2)cc1OC` the inhibition was 7.6% (inactive).
For `COc1ccc(-c2nn(C)c(=O)c3ccccc23)cc1NC(=O)COc1ccc(C)cc1`, the inhibition was 53.6% (active).
With `CC(=O)c1cn(CC(=O)Nc2ccccc2F)c2ccccc12` the inhibition was 30.8% (inactive).
With `CCCCOC(=O)C1=C(C)NC(=O)NC1c1ccc([N+](=O)[O-])s1` (configuration not stated) the inhibition was 17.4% (inactive).
For `O=C1CCCN2N=C(SCC(=O)Nc3cccc(Cl)c3)SC2=N1`, the inhibition was 43.7% (inactive).
For `O=C(Cc1ccccc1)NNC(=O)C1CC=CCC1` (configuration not stated), the inhibition was 5.2% (inactive).
With `C=CCNC(=O)NC(=O)Cn1c(=O)c2c(ncn2CC)n(Cc2ccccc2)c1=O` the inhibition was 17.8% (inactive).
In the case of `Cc1nn(-c2nc3ccccc3[nH]2)c(=O)c2ccccc12`, the inhibition is reported as 87.2% (active).
For `Cc1ccc(-n2nc3c(=O)n(CCCC(=O)N4CCC(C)CC4)nc(C)c3c2C)cc1`, the inhibition was 27.9% (inactive).
With `Cc1oc(-c2ccc(Cl)cc2)nc1CN1CCCC(C(=O)N2CCOCC2)C1` (configuration not stated) the inhibition was 10.7% (inactive).
In the case of `[O-][N+]1=C2CCC/C(=N\O)C2=NC12CCCCC2`, the inhibition is reported as -8.9% (inactive).
For `C/C(Cn1nnc([N+](=O)[O-])n1)=N\NC(=O)c1ccc(O)cc1`, the inhibition was 37.7% (inactive).
With `CCc1ccc(S(=O)(=O)NCc2cn3ccsc3n2)s1` the inhibition was 13.4% (inactive).
With `Cc1ccccc1CSc1nc2ccccc2c(=O)[nH]1` the inhibition was -3.5% (inactive).
For `CCc1ccc(-c2nnn(CCC(=O)OC)n2)cc1`, the inhibition was 54.4% (active).
For `O=C(O)CCCc1nc(-c2ccccc2)no1`, the inhibition was -10% (inactive).
For `CC1Cc2ccccc2N1c1ncnc2c1nnn2Cc1ccccc1` (configuration not stated), the inhibition was 9.3% (inactive).
For `Cc1cccc(OCC(=O)N/N=C2/SCC(=O)N2Cc2ccco2)c1`, the inhibition was 14.5% (inactive).
In the case of `COc1ccc(C(CC(=O)N2CCCC2)C(C)C)cc1` (configuration not stated), the inhibition is reported as -6.1% (inactive).
With `Cc1ccn2c(NC(=O)c3cccs3)c(-c3ccccc3)nc2c1` the inhibition was 17.5% (inactive).
In the case of `O=C(Nc1ccc2cn[nH]c2c1)c1ccc(Cl)c(S(=O)(=O)N2CCOCC2)c1`, the inhibition is reported as -3.7% (inactive).
With `O=C(CNC(=O)c1ccc(Oc2ccccc2)cc1)OC1CCCCC1=O` (configuration not stated) the inhibition was 10.8% (inactive).
In the case of `CCN(CC)S(=O)(=O)c1cccc(C(=O)Nc2nnc(C)s2)c1`, the inhibition is reported as 10.5% (inactive).
In the case of `CCC(C)(C)c1ccc(OCCCC[n+]2ccc(C)cc2)c(C(C)(C)CC)c1`, the inhibition is reported as 29.7% (inactive).
With `CC[N+](CC)(CCO)CCCN1C(=O)C2CC=C(Cl)CC2C1=O` (configuration not stated) the inhibition was 1.4% (inactive).
With `COc1ccc(CCNC(=O)Nc2cccc([N+](=O)[O-])c2)cc1` the inhibition was 79.5% (active).
In the case of `O=C(O)c1ccccc1C(=O)Nc1ccc(Oc2ccccc2)cc1`, the inhibition is reported as 7.7% (inactive).
For `O=C(c1ccc(Cl)c([N+](=O)[O-])c1)N1CCCc2ccccc21`, the inhibition was -7.5% (inactive).
In the case of `Cc1ccc(S(=O)(=O)NCc2ccc(C(=O)N3CCN(c4ccccc4)CC3)cc2)cc1`, the inhibition is reported as 12.6% (inactive).
With `Cc1ccc(C(=O)NNC(=O)c2ccc(NC(=O)C(C)(C)C)cc2)cc1` the inhibition was 8.3% (inactive).
In the case of `Cc1oc2ccc(OCc3cccc(Cl)c3)cc2c1C(=O)O`, the inhibition is reported as 9.4% (inactive).
With `O=C(O)CC1NC(=O)N(c2ccc(Cl)cc2)C1=O` (configuration not stated) the inhibition was 5.4% (inactive).
In the case of `Oc1ccc2ccccc2c1/C=N/c1nccs1`, the inhibition is reported as -2.7% (inactive).
In the case of `Cc1ccc(C(=O)CSc2ncnc3sc4c(c23)CCCC4)cc1`, the inhibition is reported as 30.2% (inactive).
For `CC(O)c1cccc(NC(=O)CCC(=O)O)c1` (configuration not stated), the inhibition was 0.6% (inactive).
In the case of `Cc1ccc(-c2nc(-c3ccccn3)no2)cc1`, the inhibition is reported as 84.3% (active).
For `CC(C)CN1CCNC(=O)C1CC(=O)NCCCN1CCCc2ccccc21` (configuration not stated), the inhibition was 3% (inactive).
With `COc1ccc(NC(=O)CSc2ncnc3c2sc2ccccc23)c(OC)c1` the inhibition was -3.6% (inactive).
For `Cc1cccc(NC(=O)Cn2c(O)c(N=NC(N)=S)c3ccccc32)c1`, the inhibition was -8.5% (inactive).
With `Cc1ccc(C(=O)NC(=S)Nc2ccc(N3CCOCC3)cc2)cc1C` the inhibition was 50.7% (active).
In the case of `O=C(N/N=C/c1ccccc1O)NC12CC3CC(CC(C3)C1)C2`, the inhibition is reported as -29.5% (inactive).
With `CC1CCCN(c2ncnc3c2cnn3-c2ccc(Cl)cc2)C1` (configuration not stated) the inhibition was 86.2% (active).
In the case of `Cc1ccccc1S(=O)(=O)Oc1cccc2c(O)cccc12`, the inhibition is reported as 1.5% (inactive).
For `O=[N+]([O-])c1ccc(CSc2nnc(Cc3ccccc3)o2)cc1`, the inhibition was 1.1% (inactive).
With `COc1ccc(OC)c(N2C(=O)CC(C(C)c3ccccc3)C2=O)c1` (configuration not stated) the inhibition was 9.7% (inactive).
In the case of `Cc1cc(/C=C2\Cc3ccccc3C2=O)c(C)n1-c1ccccc1`, the inhibition is reported as 59.1% (active).
In the case of `COc1ccc(C(=O)NC(=S)Nc2ccc(N3CCOCC3)cc2)cc1Cl`, the inhibition is reported as 13.8% (inactive).
With `c1cc[n+](CCCC[n+]2ccccc2)cc1` the inhibition was 7.6% (inactive).
For `COc1ccc(S(=O)(=O)Nc2cccc(S(=O)(=O)N3CCCCCC3)c2)cc1`, the inhibition was -4.9% (inactive).
In the case of `CCc1nc2ccccc2c(C(=O)OCC(=O)Nc2ccc(S(=O)(=O)N3CCOCC3)cc2)c1C`, the inhibition is reported as -9% (inactive).
For `CCCNC(=O)Cn1cnc2sc(C(=O)N3CCN(CCC)CC3)c(C)c2c1=O`, the inhibition was 24.6% (inactive).
With `Clc1ccc(/C=N/Nc2nnc(-c3ncc[nH]3)c3ccccc23)cc1` the inhibition was -40.1% (inactive).
In the case of `CCN(CC)S(=O)(=O)c1cccc(C(=O)N[C@@H](C)c2nc3ccccc3[nH]2)c1`, the inhibition is reported as 11.7% (inactive).
With `COc1ccc(S(=O)(=O)Nc2ccc3c(c2)OCO3)cc1OC` the inhibition was -22.1% (inactive).
In the case of `C=CCNC(=O)c1c(Cl)cccc1Cl`, the inhibition is reported as 11.9% (inactive).
With `O=C(CSc1nncc(=O)[nH]1)Nc1cccc([N+](=O)[O-])c1` the inhibition was 67.8% (active).
In the case of `COc1ccc(-n2cnnc2SCC(=O)c2ccc(S(=O)(=O)N3CCOCC3)cc2)cc1`, the inhibition is reported as 2.6% (inactive).
With `CC1(C)c2ccccc2N2CCC(=O)NC21/C=C/c1ccco1` (configuration not stated) the inhibition was 3.8% (inactive).
With `O=C1CCCN2N=C(SCC(=O)N3CCCCC3)SC2=N1` the inhibition was 5.8% (inactive).
With `COC(=O)C1(Cc2cc(-c3cccnc3)no2)CCN(C(=O)OC(C)(C)C)CC1` the inhibition was 15.6% (inactive).
With `CC(C)(C)C(=O)Nc1cc2nn(-c3ccccc3)nc2cc1Cl` the inhibition was 76.2% (active).
In the case of `COc1cc2ncnc(NCc3ccccc3)c2cc1OC`, the inhibition is reported as -17.4% (inactive).
In the case of `CCN(CC)CCNC(=O)c1cccc(NC(=O)C(=O)c2ccccc2NC(C)=O)c1`, the inhibition is reported as 3.6% (inactive).
With `O=C(O)c1cccc(Cn2c(Cl)c(/C=N/Nc3ccccc3)sc2=O)c1` the inhibition was 14.5% (inactive).
For `CN=c1scc(-c2cccs2)n1/N=C/c1ccccc1O`, the inhibition was 88.7% (active).
In the case of `O=C(COc1ccccc1)Nc1nc(-c2ccc(S(=O)(=O)N3CCOCC3)cc2)cs1`, the inhibition is reported as 25.3% (inactive).
In the case of `CC(C)N=c1scc(-c2cccs2)n1/N=C/c1ccc(O)c(O)c1O`, the inhibition is reported as -1.3% (inactive).
For `Cc1cccc(NC2=NCC(=O)N2CCc2ccccc2)c1`, the inhibition was -0.2% (inactive).
In the case of `C=CCn1c(-c2cc3cccc(OC)c3o2)n[nH]c1=S`, the inhibition is reported as -1.5% (inactive).
For `Cc1ccc2nc(NC(=O)c3ccccc3F)sc2c1`, the inhibition was -152% (inactive).
For `CC1(C)CC1C(=O)Nc1ccc([N+](=O)[O-])cc1Br` (configuration not stated), the inhibition was 9.5% (inactive).
For `COc1ccc(S(=O)(=O)N(CC(=O)N2CCN(C)CC2)c2ccc(C)cc2)cc1Br`, the inhibition was -9.5% (inactive).
For `COC(=O)CSc1nnc(CNC(=O)c2ccc(S(=O)(=O)N3CCCCC3)cc2)n1C`, the inhibition was 12.8% (inactive).
For `Cc1ccc(-n2c(C)cc(/C=N/NC(=O)c3ccncc3)c2C)c(C)c1`, the inhibition was 7% (inactive).
For `O=C(O)CSc1cc(NS(=O)(=O)c2cccc([N+](=O)[O-])c2)c2ccccc2c1O`, the inhibition was 16.9% (inactive).
With `O=C(Nc1cccc([N+](=O)[O-])c1)Nc1ccc2c(c1)CCC2` the inhibition was -35.7% (inactive).
In the case of `CCOC(=O)c1nc2sc3c(c2c(=O)[nH]1)CCCC3`, the inhibition is reported as 55.1% (active) and 4.8% (inactive).
For `Cc1nnc(SCC(=O)Nc2ccc([N+](=O)[O-])cc2)n1CC1CCCO1` (configuration not stated), the inhibition was 2.5% (inactive).
In the case of `Cc1cc(C)c(N=C2C(=O)Nc3ccccc32)c(C)c1`, the inhibition is reported as 22.5% (inactive).
For `O=C(Nc1ccc(N2CCOCC2)cc1)c1cnsn1`, the inhibition was 52.4% (active).
For `CC(=O)c1sc(NC(=O)C(C)C)nc1C`, the inhibition was 8.3% (inactive).
In the case of `Cc1ccccc1NC(=S)NNc1ncc(C(F)(F)F)cc1Cl`, the inhibition is reported as 4.9% (inactive).
With `COC(=O)c1nc2nc(-c3cccs3)cc(C(F)(F)F)n2n1` the inhibition was 9.2% (inactive).
For `CCc1sc(NC(C)=O)nc1-c1ccccc1`, the inhibition was -49.5% (inactive).
With `Nc1nc(-c2cccs2)c(CC(=O)O)s1` the inhibition was 4.5% (inactive).
